Measured values from ChEMBL document CHEMBL4513216, “Probing the Open Global Health Chemical Diversity Library for Multistage-Active Starting Points for Next-Generation Antimalarials” (ACS Infect Dis, 2020).
The whole screen tested about 69,000 compounds, of which about 8,600 (12%) showed an effect of 50% or more. This is one part of a sample in which strong results are shown more often than they occur.

Each molecule was assayed on Plasmodium berghei (assay: Screen against P. berghei liver stage (PbLuc), transformed with Luciferase, at 10uM). Conditions: tested at 10 uM.
Type: functional, HepG2

| Compound | INHIBITION |
| --- | --- |
| COc1cc(N2C[C@H]3CN(C(=O)c4cnccn4)C[C@H]3C2)ncn1 | -1.15% |
| Cc1ccc(NC(C)(C)c2nnnn2-c2ccc(Cl)cc2)c(C)c1 | 81.1% |
| O=S(=O)(c1ccc(-c2cnco2)cc1)N1CCCC(O)(CO)CC1 (stereo unspecified) | -31.4% |
| Cc1cc(C)n(C2CCCN(C(=O)c3csc(C4CC4)n3)C2)n1 (stereo unspecified) | 34.7% |
| CCOCCCC(=O)NCc1cn2cc(Br)ccc2n1 | 11.1% |
| COCCC(Cc1cccc(Br)c1)C(=O)O (stereo unspecified) | 9% |
| Cc1ccc(CN(C)C(=O)c2cnsn2)cc1 | 65.2% |
| CC(c1ccco1)N(C)C(=O)NCCOc1ccc(C#N)cc1 (stereo unspecified) | 5.94% |
| Cc1ncccc1Oc1nccnc1C1CCN(S(C)(=O)=O)CC1 | 32.3% |
| COc1ccc2c(c1)CCN2Cc1nc2c(cnn2C)c(=O)[nH]1 | 33.8% |
| CN(C)CCNC(=O)Cn1cnc2cc(NC(=O)C3CC3)ccc21 | 4.48% |
| CCN(CCNC(=O)Nc1nnc(C)s1)C(=O)OC(C)(C)C | -19.3% |
| O=C1CCCN1CCC1CCCCN1C(=O)c1ccc(SCCO)cc1 (stereo unspecified) | 58.2% |
| Cc1nc(-c2ccccc2)cc(C2CCNCC2)n1 | -25.3% |
| Cc1ccc(NC(=O)c2ccc(N3CCCCC3)nn2)c(Cl)c1 | 11.3% |
| Cc1cc(C2CCCN(CCS(=O)(=O)c3ccccc3)C2)n[nH]1 (stereo unspecified) | -9.76% |
| CC(C)COCCC(=O)Nc1cccnc1-n1cncn1 | 14.4% |
| O=C(c1ccc(F)cc1)N1C[C@@H]2OCCN(c3ncccn3)[C@@H]2C1 | 10% |
| N#Cc1ccccc1CN1CCC2(CC1)CC(c1ccccc1)C(=O)N2 (stereo unspecified) | 62.8% |

| Compound | INHIBITION |
| --- | --- |
| Cc1nc(CSCc2ccc(OCC(F)(F)F)nc2)no1 | 40.7% |
| Cc1nn(CCC(=O)N2CCN(Cc3cnn(C)c3C)CC2)c(C)c1Br | 43.4% |
| CN(Cc1cn2c(n1)CN(C1CCOCC1)CC2)Cc1ccco1 | 56.7% |
| NC(=O)CN(Cc1ccc(Br)cc1)C(=O)c1cnccn1 | 4.22% |
| Cn1nnc2c1CCN(Cc1nccs1)C2COCc1ccccc1 (stereo unspecified) | 15.9% |
| O=C(c1cnccn1)N1CCc2onc(CN3CCOCC3)c2C1 | 45.5% |
| Cn1nc(CNC(=O)c2ccc(OC(F)(F)F)cc2)c2c1CCOC2 | -6.42% |
| CCOc1ccc(N2CCCN=C2NC(=O)c2cccc(OC)c2)cc1 | 54.9% |
| O=C(CC1CCCCC1)N1CCN(C(=O)NCc2ccccn2)CC1 | 12.7% |
| COCC1c2c(cnn2CC2CC2)CCN1Cc1ccsc1 (stereo unspecified) | -37.9% |
| Cc1ccc(NC(=O)Nc2c(O)c3ccccc3oc2=O)cc1C | -43.7% |
| Cn1ncc2c(N3CCCC(C)(O)C3)nc(C(C)(C)C)nc21 (stereo unspecified) | 19.2% |
| COCCOCC(=O)NCc1ccc(N(C)C)nc1 | 26.1% |
| Fc1ccccc1CN1CCC[C@@H](Cn2nnc(-c3cccs3)n2)C1 | 22.62% |
| CCCOc1cccc(OCc2ccon2)c1 | 91.3% |
| N[C@H]1CN(CCOc2ccc(F)cc2)C[C@@H]1C1CC1 | 27.6% |
| Cc1ccc(C(=O)NC2CCN(Cc3cccc4c3OCCO4)CC2)s1 | 33.8% |
| Cc1ccc(S(=O)(=O)NCC2CNCCOC2)cc1Cl (stereo unspecified) | -95.7% |
| N#Cc1cccc(OCCN2CCCC2C(=O)Nc2nccs2)c1 (stereo unspecified) | 44% |

| Compound | INHIBITION |
| --- | --- |
| CCO[C@@H]1CN(Cc2scnc2C)[C@@H]2CCCO[C@@H]21 | -6.39% |
| c1ccc(Cn2cc(CNc3ncnc4c3CCNCC4)cn2)cc1 | 23.6% |
| CCN(CC)C(=O)c1ccc(Cl)c(NC(=O)c2cc[nH]n2)c1 | 9.41% |
| CC(C)c1nc(CN2CCOC(Cn3cncn3)C2)cs1 (stereo unspecified) | -33.9% |
| Cc1nc(C2NC3(CCCC3)C(=O)N2CC2CC2)cs1 (stereo unspecified) | 47.7% |
| c1ccc(-n2cc(CN3CCCC3Cn3cncn3)nn2)cc1 (stereo unspecified) | 50.3% |
| COCCN(C)C(=O)c1ccccc1-n1cccn1 | 63.8% |
| c1ccc(-n2ccc(CN3CCCC3Cn3cncn3)n2)cc1 (stereo unspecified) | 9.64% |
| CCNc1c(NC(=O)NC(C)C)c(=O)oc2ccccc12 | 40.3% |
| CCOCCCNCc1cc2c(C)cc(C)cc2n2c(=O)n(C)nc12 | 51.5% |
| Cn1cc(N2C(=O)CC[C@@H]3[C@H]2CCN3CCc2ccccc2)cn1 | 17.4% |
| CC(C)CN(CC(O)c1ccccc1)C(=O)NC(C)C (stereo unspecified) | 40.9% |
| O=C(NCc1ccco1)c1nn(C2CCS(=O)(=O)C2)c2c1CCCC2 (stereo unspecified) | -18.2% |
| c1cnc(N2C[C@H]3CCN(Cc4ccncc4)C[C@H]3C2)nc1 | 58.4% |
| N#CC1(NC(=O)c2ccc(F)cc2OC(F)F)CCOCC1 | 8.12% |
| CNC(=O)c1cn2cc(-c3cccc(Cl)c3)n(CC3CC3)c(=O)c2n1 | 55.4% |
| CCn1cc(CN2CCN(C(=O)c3cc(Br)cs3)CC2)c(C)n1 | 38.3% |
| COCC1c2nnn(C)c2CCN1C(=O)COc1ccccc1C (stereo unspecified) | 22.2% |
